The values below come from PubChem BioAssay.

Assay [1] relates to Plasmodium falciparum Sir2 (PF13_0152, Sir2A). Briefly: Plasmodium falciparum Sir2A binding compounds – biochemical, small-molecule microarray, 635 nm fluorescence, primary screen (AID 1098).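 Note: score merges spot fluorescence intensity with its signal-to-noise ratio.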 To be noted: fluorescence 635 nm, higher = more signal.
A short description of assay [2]: probe aDKK1 binding to arrayed compounds – biochemical, biotinylated probe, 635/667 nm fluorescence, primary screen (AID 1099).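 Note: score merges 667nm spot fluorescence with signal to noise across triplicate slides; reference of the scale not given here.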 The settings on record: small-molecule microarray, higher = more signal.
Assay [3] is described as follows: probe aCHRDL2 binding to arrayed compounds – biochemical, biotinylated probe, 635/667 nm fluorescence, primary screen (AID 1100). To be noted: small-molecule microarray, higher = more signal.
Assay [4] can be described thus: change in splice reporter luminescence, either direction, cell-based, HEK293, spliceosome inhibition project, primary screen (AID 1101).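 Note: HEK293 cells carrying a splicing-competent luciferase reporter gene; test concentration not given here.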 The settings on record: HEK293 splicing luciferase reporter, 24 h, higher = more signal, called active from +8 up or from −8 down.
Assay [5] concerns the target Fibroblast growth factor 10 (Homo sapiens) (UniProt O15520). Briefly: compounds binding fibroblast growth factor 10 – biochemical, small-molecule microarray, 635 nm fluorescence, primary screen (AID 1102). To be noted: FGF10 binding, fluorescence 635 nm, higher = more signal.
Assay [6] concerns glycogen synthase kinase-3 (GSK3A per assay name; protocol says GSK3B). The assay is described as follows: compounds binding glycogen synthase kinase-3 – biochemical, small-molecule microarray, 635 nm fluorescence, GSK3A, primary screen (AID 1103). Note: the record names both GSK3A and GSK3B. To be noted: fluorescence 635 nm, higher = more signal.
Assay [7] addresses Epidermal growth factor receptor (Homo sapiens) (UniProt P00533). Briefly: compounds binding epidermal growth factor receptor – biochemical, small-molecule microarray, 635 nm fluorescence, primary screen (AID 1104).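 Note: score merges 667 nm emission intensity with spot signal to noise over triplicate slides.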 The settings on record: EGFR binding, higher = more signal.
Assay [8] concerns the target Follistatin-related protein 3 (Homo sapiens) (UniProt O95633). Briefly: compounds binding follistatin-related protein 3 – biochemical, small-molecule microarray, 635 nm fluorescence, primary screen (AID 1105).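 Note: score merges emission near 667 nm and signal to noise per printed spot across three slides.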 The settings on record: FSTL3 binding, higher = more signal.
The target in assay [9] is Dickkopf-related protein 1 (Homo sapiens) (UniProt O94907). Briefly: small molecules binding DKK1 protein – biochemical, small-molecule microarray, 635 nm fluorescence scan, primary screen (AID 1106).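 Note: score merges emission near 667 nm with signal to noise over three replicate slides.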 To be noted: higher = more signal.
For assay [10], the system named is Inhibin beta A chain (activin A). Briefly: small molecules binding activin A – biochemical, small-molecule microarray, 635 nm fluorescence scan, primary screen (AID 1107).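 Note: mouse activin A protein probed at 4.33 µg/mL on printed slides; score merges bound-protein fluorescence near 667 nm with spot signal-to-noise.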 To be noted: INHBA, higher = more signal.

Structures are written as SMILES. Calls of active or inactive are those of the source.

Chain of Dickkopf-related protein 1 (Homo sapiens) (O94907 whole entry, looked up): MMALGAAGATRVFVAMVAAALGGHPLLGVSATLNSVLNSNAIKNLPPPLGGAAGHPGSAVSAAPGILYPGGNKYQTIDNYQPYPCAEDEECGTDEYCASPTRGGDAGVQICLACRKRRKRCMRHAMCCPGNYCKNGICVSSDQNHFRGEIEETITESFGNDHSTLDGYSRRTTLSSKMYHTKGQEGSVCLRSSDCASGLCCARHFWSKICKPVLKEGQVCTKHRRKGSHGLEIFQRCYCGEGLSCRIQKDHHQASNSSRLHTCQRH
Chain of Fibroblast growth factor 10 (Homo sapiens) (O15520 whole entry, looked up): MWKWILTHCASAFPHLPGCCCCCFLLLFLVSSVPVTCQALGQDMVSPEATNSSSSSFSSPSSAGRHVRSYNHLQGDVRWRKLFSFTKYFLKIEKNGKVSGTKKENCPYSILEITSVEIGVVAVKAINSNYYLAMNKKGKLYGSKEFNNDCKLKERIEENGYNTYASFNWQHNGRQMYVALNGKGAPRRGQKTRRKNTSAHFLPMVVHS
Chain of Epidermal growth factor receptor (Homo sapiens) (P00533 whole entry, looked up): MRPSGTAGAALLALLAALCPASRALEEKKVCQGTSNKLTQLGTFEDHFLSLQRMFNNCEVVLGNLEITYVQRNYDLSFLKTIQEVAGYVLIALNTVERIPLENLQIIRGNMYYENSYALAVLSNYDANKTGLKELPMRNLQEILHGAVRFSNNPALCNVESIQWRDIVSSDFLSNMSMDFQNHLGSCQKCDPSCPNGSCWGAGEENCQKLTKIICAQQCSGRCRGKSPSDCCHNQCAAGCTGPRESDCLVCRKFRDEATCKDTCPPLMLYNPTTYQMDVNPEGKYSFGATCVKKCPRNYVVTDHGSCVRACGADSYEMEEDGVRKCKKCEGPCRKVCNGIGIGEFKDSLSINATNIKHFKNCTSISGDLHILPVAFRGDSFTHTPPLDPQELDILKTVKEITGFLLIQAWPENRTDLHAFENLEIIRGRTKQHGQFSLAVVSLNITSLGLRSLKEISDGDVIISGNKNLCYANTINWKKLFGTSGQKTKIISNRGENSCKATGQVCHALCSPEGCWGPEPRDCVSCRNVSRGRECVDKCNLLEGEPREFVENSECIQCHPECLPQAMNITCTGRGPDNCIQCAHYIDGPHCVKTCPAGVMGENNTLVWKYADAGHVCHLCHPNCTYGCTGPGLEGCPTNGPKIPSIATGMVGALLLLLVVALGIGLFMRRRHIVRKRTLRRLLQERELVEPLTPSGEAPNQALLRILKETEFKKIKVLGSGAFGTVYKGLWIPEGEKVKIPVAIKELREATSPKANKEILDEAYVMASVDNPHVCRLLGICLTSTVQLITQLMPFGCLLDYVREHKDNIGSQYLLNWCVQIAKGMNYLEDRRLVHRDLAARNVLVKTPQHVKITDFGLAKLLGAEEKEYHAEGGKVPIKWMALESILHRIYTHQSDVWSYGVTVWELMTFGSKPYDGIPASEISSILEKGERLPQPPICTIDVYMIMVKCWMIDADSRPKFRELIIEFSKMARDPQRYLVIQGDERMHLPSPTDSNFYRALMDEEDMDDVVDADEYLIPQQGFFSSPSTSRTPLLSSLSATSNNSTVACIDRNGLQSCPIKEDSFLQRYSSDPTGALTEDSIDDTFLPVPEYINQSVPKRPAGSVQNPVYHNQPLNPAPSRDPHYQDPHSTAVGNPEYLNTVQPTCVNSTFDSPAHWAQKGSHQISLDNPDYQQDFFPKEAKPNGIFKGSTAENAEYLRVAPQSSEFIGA
Chain of Follistatin-related protein 3 (Homo sapiens) (O95633 whole entry, looked up): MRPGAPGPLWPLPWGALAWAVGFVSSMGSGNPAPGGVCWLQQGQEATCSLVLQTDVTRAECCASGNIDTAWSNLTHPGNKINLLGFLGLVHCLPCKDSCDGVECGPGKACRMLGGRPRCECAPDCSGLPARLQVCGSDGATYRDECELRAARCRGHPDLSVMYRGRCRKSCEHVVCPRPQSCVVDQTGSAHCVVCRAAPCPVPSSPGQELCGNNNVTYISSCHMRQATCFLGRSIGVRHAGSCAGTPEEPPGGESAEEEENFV

Turning to `O=C1O[C@H](c2ccccc2)[C@H](c2ccccc2)N2[C@H]1[C@@H](C(=O)N1CCCCCCC1)[C@]1(C(=O)Nc3ccc(C#CCCO)cc31)[C@H]2c1ccc(OCCO)cc1`, the composite z-score in assay [1] is 2.14; in assay [2] it was 2.78; in assay [3], 1.42; in assay [5] it was 1.65; in assay [6], 1.45; in assay [7], 1.89. Moreover, the composite z-score in assay [8] stood at 1.66; in [9], 2.65; in [10], 1.9. The z-score in [4] is -0.302 (inactive).

For the molecule `CC1=C2[C@@H](CCc3ccccc3)OB(O)C[C@@H]2[C@@H]2C(=O)C=CC(=O)[C@@H]2C1`, the composite z-score is 0.338 in assay [1]; -0.102 in assay [2]; -0.48 in assay [3]; 1.28 in assay [5]; 0.612 in assay [6]; 0.309 in assay [7]. For the same molecule, the composite z-score in assay [8] was 0.853; in assay [9], 0.636; in assay [10], 0.729. In addition, the z-score in assay [4] was 3.33 (inactive).

With `COCCCNC(=O)[C@]1(Cc2ccccc2)N=C(c2ccc(OCCCO)cc2)O[C@@H]1c1ccccc1N=[N+]=[N-]`, the composite z-score in assay [1] is 0.816; in assay [2], 0.346; in assay [3], 0.879; in assay [5], 1.26; in assay [6], 1.33; in [7] it was -0.184. For the same molecule, the composite z-score was 0.481 in assay [8], -0.267 in [9] and 0.618 in assay [10]. Also, the z-score in assay [4] was -1.51 (inactive).

Regarding `COC(=O)c1ccc(OC)c(/C=C\CC(CCc2ccccc2)OC(C)=O)c1` (stereo not given), the composite z-score in [1] was -0.388; in assay [2], -0.493; in assay [3], -0.101; in assay [5], -0.614; in assay [6], -0.0629; in assay [7], -0.309. Moreover, the composite z-score in [8] amounted to 0.21; in [9], 0.239; in [10], 1.53. Also, the z-score in [4] is -0.101 (inactive).

As for `O=C1O[C@@H](c2ccccc2)[C@@H](c2ccccc2)N2[C@@H](c3ccc(O)cc3)[C@]3(C(=O)Nc4ccc(C#CC5=CCCCC5)cc43)[C@@H](C(=O)Nc3nc4ccccc4s3)[C@H]12`, the composite z-score was 1.61 in [1]; 0.307 in assay [2]; -0.0516 in assay [3]; 1.36 in [5]; 1.29 in assay [6]; 0.381 in assay [7]. In addition, the values for the composite z-score in assay [8], in assay [9] and in assay [10] were 1.31, 1.06 and 1.07, respectively. Also, the z-score in assay [4] was -0.0881 (inactive).

In the case of `CCCCCCC#C[Si](O[C@H](c1ccccc1)c1cn(Cc2cccc(Cl)c2)nn1)(C(C)C)C(C)C`, the composite z-score in [1] was 1.11; in [2], -0.166; in [3] it was -0.287; in assay [5], 0.155; in [6] it was 0.57; in assay [7], 0.269. For the same molecule, the composite z-score came out at 0.309 in [8], 0.0628 in [9] and 0.308 in assay [10]. Further, the z-score in [4] was -0.577 (inactive).

On to `Cc1ccc(S[C@]2(C(=O)O)CC(=O)N(Cc3ccccc3C(F)(F)F)[C@@H]2c2ccc(CO)cc2)cc1`, for which the composite z-score in [1] is -0.809; in assay [2] it was -0.0885; in [3] it was 1.08; in assay [5] it was -0.628; in assay [6], -0.926; in assay [7], -1.01. The values for the composite z-score in assay [8], in assay [9] and in assay [10] were -0.894, -1.03 and 1, respectively. For the same molecule, the z-score in assay [4] was 0.0922 (inactive).

As for `[N-]=[N+]=NCc1ccccc1[C@H]1OC(c2ccc(OCCCO)cc2)=N[C@@]1(Cc1ccccc1N=[N+]=[N-])C(=O)N1CCCCC1`, the composite z-score in [1] turned out to be 1.31; in assay [2], 1.11; in assay [3] it was 1.06; in assay [5], 1.42; in assay [6], 1.29; in [7], 0.363. Also, the composite z-score came to 1.25 in [8], 0.256 in assay [9] and 1.23 in [10]. In addition, in [4], the z-score was 0.532 (inactive).

On to `CC(C)CN1C(=O)[C@@]2(Cc3ccccc31)c1ccccc1C(=O)N(Cc1ccccc1)[C@H]2c1ccc(CO)cc1`, for which the composite z-score in [1] was -0.743; in [2], 0.236; in [3], 0.514; in [5], -0.701; in [6], -0.776; in assay [7] it was -0.636. The composite z-score in assay [8] was 0.554; in assay [9], -0.952; in assay [10], -0.298. Besides, in [4], the z-score is -0.489 (inactive).

For `COC(=O)[C@@]1(Cc2ccccc2)[C@H]2c3cc(C(=O)N(C)C)n(Cc4ccccn4)c3C[C@H]2CN1C(=O)c1ccccc1`, the composite z-score is 1.57 in [1]; 1.44 in assay [2]; 1.37 in [3]; 0.548 in assay [5]; 0.225 in assay [6]; -0.805 in assay [7]. In addition, the composite z-score is 0.155 in [8], -1.09 in [9] and 0.46 in [10]. Also, in [4], the z-score is -1.58 (inactive).

Consider `COCCOC(=O)N1C(=O)[C@@]2(c3cc(C#CC4(O)CCCCCC4)ccc31)[C@H](C(=O)NC[C@H](O)c1ccccc1)[C@H]1C(=O)O[C@H](c3ccccc3)[C@H](c3ccccc3)N1[C@@H]2c1ccc(OCCO)cc1`, for which the composite z-score in [1] is 0.971; in [2] it was -0.0726; in assay [3] it was -0.0689; in assay [5] it was 0.68; in assay [6] it was 0.673; in assay [7], 0.429. Also, the composite z-score in [8] was found to be 0.834; in assay [9], 0.348; in assay [10], 0.193. The z-score in [4] was -1.15 (inactive).

On to `CCOc1cc(C(O)C2C=CC3C(=O)NC(=O)C3N2Nc2ccccn2)ccc1O` (stereo not given), for which the composite z-score in [1] was 0.38; in [2] it was -0.0596; in assay [3], -0.0156; in assay [5] it was 0.592; in [6] it was 0.156; in assay [7], 0.28. The figures for the composite z-score in assay [8], in assay [9] and in assay [10] were 0.189, 0.107 and 0.925, respectively. In addition, in [4], the z-score was 1.12 (inactive).

`CCCCC(CC)C(O)C1C=CC2C(=O)NC(=O)C2N1Nc1ccccn1` (stereo not given): the composite z-score is 0.768 in assay [1]; 0.189 in assay [2]; 0.471 in assay [3]; 0.327 in [5]; 0.493 in [6]; -0.035 in [7]. Also, the values for the composite z-score in assay [8], in assay [9] and in assay [10] were 0.768, 0.112 and 1.33, respectively. For the same molecule, in assay [4], the z-score was 1.08 (inactive).

Regarding `CCCNC(=O)[C@@]1(Sc2ccc(C)cc2)CC(=O)N(Cc2ccccc2)[C@@H]1c1ccc(CO)cc1I`, the composite z-score in assay [1] worked out at 0.523; in [2] it was 0.806; in assay [3] it was 0.484; in assay [5], 0.559; in assay [6], 0.108; in assay [7], 0.183. Further, the composite z-score in assay [8] was found to be 0.942; in assay [9] it was 0.353; in assay [10], 1.47. Further, in assay [4], the z-score was -0.494 (inactive).

On to `COc1cc2c(cc1OC)CN(C(=O)[C@@H]1[C@H]3C(=O)O[C@H](c4ccccc4)[C@H](c4ccccc4)N3[C@H](c3ccc(OCCO)cc3)[C@@]13C(=O)Nc1ccc(C#CCCO)cc13)CC2`, for which the composite z-score in [1] is 1.18; in assay [2], -0.0226; in assay [3] it was 0.772; in assay [5], 1.28; in assay [6] it was 1.27; in assay [7], 0.714. The composite z-score amounted to 1.23 in assay [8], 0.646 in assay [9] and 0.638 in assay [10]. The z-score in [4] is -0.921 (inactive).

Consider `O=C1C2C=CC(C(O)c3ccc(Br)cc3)N(Nc3ccccc3)C2C(=O)N1c1ccccc1` (stereo not given), for which the composite z-score is 0.489 in assay [1]; -0.0556 in assay [2]; 0.504 in [3]; 0.295 in [5]; 0.435 in [6]; 0.181 in [7]. The results for the composite z-score in assay [8], in assay [9] and in [10] were 0.429, -0.25 and 1.23, respectively. Further, in assay [4], the z-score was 1.34 (inactive).

`CC(C)C(CO)N1C(=O)[C@@H]2[C@H]3C(=O)OCC=C[C@H]3OC23C=CCN(Cn2nnc4ccccc42)C(=O)[C@@H]13` (stereo not given in full): the composite z-score was 0.335 in assay [1]; -0.374 in [2]; 0.465 in [3]; -0.777 in [5]; -1.05 in assay [6]; -0.851 in assay [7]. Also, the composite z-score is -1.41 in assay [8], -1.18 in [9] and -1.33 in assay [10]. Further, the z-score in assay [4] is 0.184 (inactive).
